Screening results from PubChem BioAssay.
PKA-R1A activ – PKA-R1A complex activation. activation, % at 11.4 µM. PKA-R1A dissociation, Cy5-IP20 fluorescence polarization; scaled: DMSO 0%, 113 µM cGMP 100%. 340,000 tested, 0.083% active;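 active = percent activation above the mean of all tested compounds plus 3 SD, cut at about 19% in these data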;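 note: higher means more PKAc released from R1A so a rise in polarization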
TMEM16A act – activators or potentiators of mouse TMEM16A chloride channel. Q8BHY3. 340,000 tested, 0.3% active. B-score at 10 µM. HEK293 TMEM16A/YFP-H148Q/I152L, iodide quench fluorescence; stronger effect = lower value. AID 623877;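 active = fluorescence-ratio B-score plate-corrected deviation score at least 3 library SD below zero, with starting fluorescence score within 5 deviations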;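 note: channel opened by trigger with iodide after compound preincubation; score built on the fluorescence ratio of max minus min over baseline; more negative score means more quench and so TMEM16A activation or potentiation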
PKA-R2B activ – activates the human PKA-R2B holoenzyme complex. P22694+P31323. PKA-R2B holoenzyme dissociation, Cy5-IP20 fluorescence polarization; R2B truncated from residue 108, S112A mutant; 0% DMSO only, 100% 113 µM cGMP. activation, % at 11.4 µM. 340,000 tested, 0.079% active. AID 504700;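 active = activation above a cutoff set at the mean over all compounds plus 3 SD, cut at about 18% in these data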;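 note: higher means more holoenzyme dissociation and a rise in polarization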
Target sequence (P31323 whole entry, looked up, other chains not shown, the tested form may be a part): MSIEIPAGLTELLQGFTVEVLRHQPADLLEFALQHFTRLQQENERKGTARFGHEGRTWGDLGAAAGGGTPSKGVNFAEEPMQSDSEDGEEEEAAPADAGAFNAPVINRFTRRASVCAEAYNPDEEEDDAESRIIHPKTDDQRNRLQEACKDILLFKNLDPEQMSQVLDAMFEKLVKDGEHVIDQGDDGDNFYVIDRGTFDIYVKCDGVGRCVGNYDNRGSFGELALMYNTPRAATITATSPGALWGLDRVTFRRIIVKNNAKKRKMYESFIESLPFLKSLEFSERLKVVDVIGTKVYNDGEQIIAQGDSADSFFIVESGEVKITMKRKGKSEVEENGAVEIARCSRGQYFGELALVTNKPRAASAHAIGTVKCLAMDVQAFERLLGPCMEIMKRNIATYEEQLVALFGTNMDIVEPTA
TMEM16A inh – blocks the mouse calcium-activated chloride channel TMEM16A; AID 588511; HEK293 TMEM16A/YFP iodide influx fluorescence, ionomycin; normalized B-score (activity score, 25-100; higher = stronger inhibition) at 10 µM; 310,000 tested, 1.2% active;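 active = ratio plate-corrected score three or more library SD toward inhibition, starting fluorescence score within five deviations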;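 note: score derived from kinetic fluorescence span divided by baseline fluorescence per well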
CHT allo act – allosteric activators of human choline transporter CHT; Q9GZV3; CHT-expressing cells, membrane potential dye, choline EC20; stronger effect = higher value; LV-AA mutant CHT in HEK293 cells; B-score at 10 µM; 310,000 tested, 0.49% active; AID 488977;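 active = initial fluorescence not abnormally high and integrated response B-score, plate-corrected, over 3 SD above library mean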
CHT inh – human CHT choline transport inhibition | Q9GZV3 | AID 488975 | CHT-expressing cells, membrane potential dye, choline response; stronger effect = lower value | B-score at 10 µM | 310,000 tested, 0.86% active;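 active = B-score over 3 SD under the library average, and starting fluorescence ratio not unusually high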;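 note: choline stimulus applied at its EC90 after an EC20 pre-addition; B-score computed on integrated fluorescence ratio after choline addition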
CHT inh conf – confirmation of human choline transporter CHT inhibitors; AID 493221; shares compounds with CHT inh; CHT activity remaining % of control (stronger effect = lower value), % at 10 µM; CHT-expressing cells, choline membrane potential dye; LV-to-AA substituted CHT, HEK293 cells; 2,400 tested, 70% active;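 active = choline transporter activity left, mean of duplicates at 10 µM, below buffer-only control mean minus 3 SD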;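 note: depolarization triggered by choline at its EC90 following an EC20 pre-addition; 0% = hemicholinium-3 full block and 100% = buffer-only control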
HEK293 MPD ctr – activity in parental HEK293 cells lacking CHT; membrane potential ratio readout (active if shifted either direction beyond buffer ±3SD; no single direction) at 10 µM; 2,400 tested, 4% active; shares compounds with CHT inh; membrane potential dye, choline response; active = decrease or increase beyond buffer ±3SD;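 note: parental cells lack the transporter so any hit is non-specific; ratio is peak minus trough fluorescence over baseline after EC90 choline challenge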
* = called active by the depositor; i = inactive; nt = no result shown. Rows were chosen to be rich in hits. Some 2.5% of all compounds tested hit in one or more screens of this group.

SMILES	PKA-R1A activ	TMEM16A act	PKA-R2B activ	TMEM16A inh	CHT allo act	CHT inh	CHT inh conf	HEK293 MPD ctr
COC(=O)c1[nH]c2c(c1C)C(=O)CC(c1cccc(OC)c1)C2 (centres undefined)	10	i	-1	i	i	i	nt	nt
O=C(NNC(=O)c1cccc(S(=O)(=O)N2CCN(c3ccccc3)CC2)c1)c1ccc(Cl)cc1	-8	i	-3	i	i	-5.4*	i	i
CNc1oc(Cc2cccc3ccccc23)nc1C#N	-5	i	0	i	i	-6.9*	56%*	i
O=C(NCc1ccccc1)c1cccc(COc2cccc(Cl)c2)c1	1	i	-5	i	i	i	nt	nt
CCc1ccccc1NCC(=O)Nc1ccccc1C(=O)OC	-1	i	-3	i	i	i	nt	nt
O=C(NCc1cccnc1)c1ccc(COc2ccccc2Cl)o1	1	i	-2	i	i	-5.4*	58%*	i
Cc1cn([C@H](C(=O)NCCCCCCCCCCC(=O)N2CCN(C(=O)OC(C)(C)C)CC2)[C@@H](C)O)nn1	-10	i	15	i	i	-6.8*	60%*	i
COc1c(F)c(F)cc2c(=O)c(C(=O)O)cn(C3CC3)c12	-3	i	1	i	i	i	nt	nt
COc1cccc(C2CC(=O)Nc3cc(OC)c(OC)cc32)c1 (centres undefined)	-1	i	5	i	i	i	nt	nt
CCN1CCN(c2cc(C)c3cc(NC(=O)c4ccc(C)c(C)c4)ccc3n2)CC1	-3	i	-3	i	i	i	nt	nt
OCCCNc1cc(-c2ccccc2)nc2cc(-c3ccc(F)cc3)nn12	-9	i	3	i	i	i	nt	nt
CC1=C(C(=O)Nc2cccc(C(=O)NC3CCCCC3C)c2)SCCO1 (centres undefined)	-2	i	-7	i	i	i	46%*	i
Cc1cccc(C(=O)Nc2cccc(OCC(=O)O)c2)c1	-1	i	-3	i	i	-5*	57%*	i
COCCCNC(=O)c1ccc(OC)c(OC2CCN(C(C)C)CC2)c1	2	i	-3	i	i	-6*	36%*	i
CCc1ccc(S(=O)(=O)c2n[nH]n3c2nc(=O)c2ccccc23)cc1	-2	i	2	i	i	-4.9*	8.6%*	i
CC(C)(C)c1ccc(C(=O)NCCC(=O)Nc2ccc3c(c2)OCCO3)cc1	6	i	-8	nt	nt	nt	nt	nt
Cc1ccc(NC(=O)CSc2n[nH]c(=O)n2C2CC2)cc1S(=O)(=O)N1CCOCC1	-8	i	-11	i	i	-6.8*	i	i
CCC1CCCCN1CCCNC(=O)c1ccc(N2CCOCC2)c(NS(=O)(=O)c2ccc(OC)cc2)c1 (centres undefined)	-8	i	4	i	i	-6.8*	42%*	i
O=C(NCc1ccccc1)c1c(Cl)nc(Cl)c(Cl)c1Cl	-2	i	-8	i	i	i	nt	nt
COc1ccccc1NC(=O)NNC(=O)CCN1CCOCC1	-1	i	2	i	i	i	nt	nt
Cc1ccc(NC(=O)CN2C(=O)NC3(CCc4ccccc43)C2=O)cc1Cl (centres undefined)	-5	i	1	i	i	-11*	34%*	i
O=C(CSc1nnc(-c2cccs2)n1CC1CCCO1)N1CCCC1 (centres undefined)	-20	i	-4	i	i	i	nt	nt
CC(C)Cn1c(N)c(C(=O)COC(=O)c2ccccc2Cl)c(=O)n(C)c1=O	8	i	-6	i	i	-10*	i	i
